PAFAH1B2 inh = blocks human PAF acetylhydrolase 1b catalytic subunit 2; recombinant PAFAH1B2, FP-rhodamine activity probe, fluorescence polarization; inhibition, % at 3.39 µM; hit rate 1.2% among 340,000; P68402;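 active = inhibition above the mean of all tested compounds plus 3 SD, cut at about 24% in these data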;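 note: 0% = enzyme with DMSO and 100% = wells lacking PAFAH1B2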
Target sequence (P68402 whole entry, looked up): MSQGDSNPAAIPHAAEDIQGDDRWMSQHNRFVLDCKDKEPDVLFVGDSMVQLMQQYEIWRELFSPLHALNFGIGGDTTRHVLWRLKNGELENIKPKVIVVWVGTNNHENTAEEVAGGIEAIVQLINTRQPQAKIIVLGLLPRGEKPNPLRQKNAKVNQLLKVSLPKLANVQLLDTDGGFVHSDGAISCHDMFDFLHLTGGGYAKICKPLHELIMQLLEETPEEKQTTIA
pPAFAH FP inh = inhibitors of human plasma PAF acetylhydrolase (pPAFAH); hit rate 1.5% among 330,000; AID 463082; recombinant pPAFAH, FP-rhodamine probe fluorescence polarization; Q13093; inhibition, % at 3.39 µM;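 active = inhibition above the mean inhibition across the screen plus 3 SD, cut at about 25% in these data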;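 note: inhibitors block binding of the rhodamine activity-based probe so polarization drops; 0% = enzyme with DMSO and 100% = wells lacking pPAFAH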
Pemphigus Ab inh = inhibitors of pemphigus antibody binding to human desmoglein-3. P32926. DSG3-coupled beads, scFv-anti-DSG3-GFP binding, flow cytometry; active compounds read low. binding (percent of control), % at 10 µM. hit rate 0.48% among 310,000;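 active = binding more than 3 SD below its plate's average and above zero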;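 note: hits lower antibody fragment binding to DSG3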
PAFAH2 inh = PAFAH2 (human) inhibition; Q99487; recombinant PAFAH2, FP-rhodamine activity probe, fluorescence polarization; inhibition, % at 3.39 µM; hit rate 0.99% among 340,000;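 active = inhibition above the mean over all tested compounds plus 3 SD, cut at about 30% in these data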;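 note: inhibitors block probe labeling of enzyme so polarization drops; 0% = enzyme with DMSO and 100% = wells lacking PAFAH2 protein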
PAFAH1B3 inh = blocks human PAF acetylhydrolase 1B catalytic subunit 3; Q15102; recombinant PAFAH1B3, FP-rhodamine probe, fluorescence polarization; inhibition, % at 3.39 µM; hit rate 0.28% among 340,000;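 active = inhibition above the screen-wide average of all tested compounds plus 3 SD, cut at about 25% in these data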;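 note: 0% = enzyme with DMSO only and 100% = wells lacking PAFAH1B3 protein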
Target sequence (Q15102 whole entry, looked up): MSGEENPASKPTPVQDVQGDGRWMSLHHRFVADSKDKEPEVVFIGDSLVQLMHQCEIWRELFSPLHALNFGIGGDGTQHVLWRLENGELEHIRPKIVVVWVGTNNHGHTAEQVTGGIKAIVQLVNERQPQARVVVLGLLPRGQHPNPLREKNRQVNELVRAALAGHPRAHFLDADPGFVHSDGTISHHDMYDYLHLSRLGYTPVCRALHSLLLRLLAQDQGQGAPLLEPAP
PfM18AAP inh = blocks P. falciparum M18 aspartyl aminopeptidase | recombinant PfM18AAP, H-Glu-NHMec fluorogenic cleavage | inhibition, % at 7.35 µM | hit rate 1.2% among 290,000 | AID 1822;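 active = inhibition above the campaign mean inhibition over all tested compounds plus 3 SD, cut at about 28% in these data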;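 note: 0% = plate median of test compound wells and 100% = 2 mM ZnCl2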
PAFAH2 confirm = confirmation of human PAFAH2 inhibitors; recombinant PAFAH2, FP-rhodamine activity probe, fluorescence polarization; shares compounds with PAFAH2 inh; inhibition, % at 3.39 µM; hit rate 65% among 2,300;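 active = mean inhibition over three repeats above a set limit taken from the earlier primary screen, cut at about 30% in these data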;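 note: inhibitor blocks binding of rhodamine activity probe so polarization falls; 0% = enzyme with DMSO and 100% = wells lacking PAFAH2 protein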
* marks the source's active call; other numbers are inactive results; ? = inconclusive; · = no result given. An excerpt weighted towards active compounds, which were near 3.8% of everything screened.

SMILES | PAFAH1B2 inh | pPAFAH FP inh | Pemphigus Ab inh | PAFAH2 inh | PAFAH1B3 inh | PfM18AAP inh | PAFAH2 confirm
COc1cccc(C(=O)OCC(=O)NCCc2ccccc2)c1OC | -1.0 | 15.2 | 107.6 | 57.7* | 9.5 | -1.1 | 44.0*
Cn1ccc(C(=O)OCC(=O)Nc2ccccc2)n1 | 1.4 | · | · | 72.6* | 7.1 | 3.4 | 77.5*
CC(NC(=O)CNC(=O)c1cccc(Cl)c1)c1ccccc1 (configuration not stated) | -1.4 | -2.4 | 100.2 | 3.4 | -1.8 | -8.8 | ·
COC(=O)c1cccc(NC(=O)CCc2c(C)noc2C)c1 | -3.5 | 0.4 | · | -0.5 | 13.7 | · | ·
Cc1ccc(NC(=O)COC(=O)c2ccc3c(c2)NC(=O)C2CCCN32)cc1 (configuration not stated) | -9.6 | 5.6 | 72.0 | 68.4* | -13.0 | 12.1 | 75.6*
Nc1ccn(CCCN2CCN(C(=O)C3CC3)CC2)c(=O)n1 | · | · | 108.4 | · | · | · | ·
O=C(Nc1ccc2ccccc2c1)C(=O)C1C(=O)Nc2ccccc21 (configuration not stated) | · | 6.8 | · | · | · | 3.4 | ·
O=C(COC(=O)c1cc(S(=O)(=O)NCc2ccccc2)ccc1O)c1cc2ccccc2o1 | 23.0 | 15.3 | 96.3 | 57.9* | 5.0 | -8.4 | 48.1*
CC(C)CN1CC(Br)C(=O)NC1=O (configuration not stated) | 2.0 | · | 113.4 | -0.5 | -0.9 | · | ·
O=C(CCCN1C(=O)/C(=C/c2ccccc2Cl)SC1=S)NNC(=O)c1cccnc1 | 3.9 | 6.7 | 102.0 | 9.7 | -4.2 | 12.2 | ·
O=C(COC(=O)c1cccs1)NCC1CCCCC1 | 2.9 | 4.6 | 105.0 | 78.9* | 4.2 | -1.1 | 81.6*
CCNc1ccc(C(=O)OCC(=O)NCc2ccccc2Cl)cc1[N+](=O)[O-] | 0.2 | 0.0 | · | 46.9* | -6.8 | -5.0 | 56.4*
CCOc1ccc(C(=O)OCC(=O)Nc2cc(C)on2)cc1OCC | 6.1 | 5.4 | 101.7 | 76.7* | -2.2 | -2.6 | 62.5*
CCn1c(C)nc2cc(C(=O)N/N=C/c3cccc(OC)c3O)ccc21 | 8.0 | 0.9 | 99.8 | 2.7 | 3.4 | 12.6 | ·
CCC(O)c1cnc(OCc2ccccc2)nc1OCc1ccccc1 (configuration not stated) | · | · | 105.2 | · | · | · | ·
Nn1c(SCC(=O)Nc2ccccc2F)nnc1-c1cccs1 | 3.1 | 3.3 | 91.4 | -0.7 | 0.8 | · | ·
O=C(COC(=O)/C=C/c1ccco1)Nc1cc(S(=O)(=O)N2CCOCC2)ccc1Cl | 1.7 | 5.5 | 102.9 | 41.8* | -2.1 | · | 37.0*
COc1ccc(/C=N/Nc2snc(SC)c2C#N)cc1OC | 4.0 | 23.7 | 105.0 | 3.6 | 10.3 | 7.6 | ·
COc1cc(C(=O)NNC(=S)NC(=O)c2ccc(F)cc2)cc(OC)c1OC | 8.7 | 7.0 | 106.4 | 50.9* | 5.3 | -5.0 | 23.4
COc1ccc(NC(=O)COC(=O)CC2CCCCC2)cc1 | -1.6 | 6.8 | · | 47.8* | 0.5 | · | 42.4*
CN(C)Cc1ccccc1CNC(=O)c1ccc(Cl)c(S(=O)(=O)NC2CC2)c1 | · | · | 107.3 | · | · | · | ·
COc1cccc(NC(=O)COC(=O)C2CCCCC2)c1 | 7.1 | 7.3 | ? | 82.1* | 7.7 | · | 63.2*
Cc1ccc(F)cc1NC(=O)CCNC(=O)c1ccc([N+](=O)[O-])cc1 | 3.4 | 3.4 | · | -7.5 | -1.6 | 1.0 | ·
O=C(COC(=O)c1n[nH]c2ccccc12)NC1CCCCC1 | -9.4 | -10.8 | 125.2 | 79.6* | 2.8 | · | 68.5*
CC(C)NC(=O)N(C)C[C@@H]1OCc2cnnn2CCCC(=O)N([C@@H](C)CO)C[C@H]1C | · | · | 105.2 | · | · | · | ·
Cc1ccc(NC2CCCN(C(=O)CCN3CCOCC3)C2)cc1C (configuration not stated) | -2.5 | -0.5 | 89.8 | 0.5 | 5.5 | 6.6 | ·
CCOc1cccc(/C=N/NC(=S)Nc2ccccc2[N+](=O)[O-])c1O | 4.8 | 16.6 | 86.8 | 44.8* | 14.9 | -1.0 | 20.4
COc1cccc(CN(C)C(=O)c2cccc(OCc3ccccc3)c2)c1 | 9.3 | 6.8 | · | -4.1 | -3.5 | 0.8 | ·
CC1CC1C(=O)OCC(=O)Nc1cccc([N+](=O)[O-])c1 (configuration not stated) | 5.8 | -1.2 | 96.0 | 82.1* | 1.0 | -7.3 | 83.6*

Source: PubChem BioAssay
